# According to the supplement of paper PMC12494721:
# Structures can show the parent of a compound that is named as a salt. A number with no mark means an inactive call.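 The calls were made as follows: for the amine columns active = adjusted P below 0.05 in both replicates with a change the same way and a mean fold change under 0.8 or over 1.25; inactive = the rest.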
# Test system: Escherichia coli IAI1
# Assay: fold change of Putrescine concentration vs plate DMSO controls (fold change (ratio)); higher = more amine produced, active = hit call of the paper (significant change in both replicates, either direction)
# Details: incubation time: 27 h, anaerobic, 37 °C
# Outline: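 Anaerobic mGAM cultures of four gut bacterial strains were grown at 37 °C for 27 h in 80 µL wells, starting at OD 0.1 before 1:1 dilution. Compounds were at 20 µM final (sweeteners 50 µM). Whole cultures were extracted with cold acetonitrile/methanol containing 0.1% formic acid and centrifuged. Amines were quantified by LC–triple-quadrupole MS (dynamic MRM) against external calibration curves and drift-corrected within batch. Each value is the fold change versus plate DMSO controls, averaged over 2 biological replicates.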
row,SMILES,fold change of Putrescine concentration
1,CN(CCOc1ccc(NS(C)(=O)=O)cc1)CCc1ccc(NS(C)(=O)=O)cc1 [Dofetilide] (20 µM),0.989
2,COc1cc2nc(N3CCN(C(=O)c4ccco4)CC3)nc(N)c2cc1OC [Prazosin hydrochloride] (20 µM),1.16
3,CCc1c2c(nc3ccc(OC(=O)N4CCC(N5CCCCC5)CC4)cc13)-c1cc3c(c(=O)n1C2)COC(=O)[C@]3(O)CC [Irinotecan hydrochloride trihydrate] (20 µM),1.11
4,O=C(O)CCNC(=O)c1ccccc1 [Betamipron] (20 µM),1.04
5,Cc1cc(C(C)(C)CC(C)(C)C)ccc1OCCOCC[N+](C)(C)Cc1ccccc1 [Methyl benzethonium chloride] (20 µM),1.05
6,CCN1CCN(C(=O)N[C@@H](C(=O)N[C@@H]2C(=O)N3C(C(=O)O)=C(CSc4nnnn4C)CS[C@H]23)c2ccc(O)cc2)C(=O)C1=O [Cefoperazone dihydrate] (20 µM),0.451
7,CN(C)CCCN1c2ccccc2CCc2ccccc21 [Imipramine hydrochloride] (20 µM),1.02
8,CCOC(=O)C1=C(C)NC(C)=C(C(=O)OC)C1c1cccc(Cl)c1Cl (centres undefined) [Felodipine] (20 µM),1.04
9,CCOC(=O)C1=C(COCCN)NC(C)=C(C(=O)OC)C1c1ccccc1Cl (centres undefined) [Amlodipine] (20 µM),0.986
10,O=C(O)c1cn(C2CC2)c2cc(N3CCNCC3)c(F)cc2c1=O [Ciprofloxacin hydrochloride monohydrate] (20 µM),0.53
11,Nc1ccn([C@@H]2CS[C@H](CO)O2)c(=O)n1 [Lamivudine] (20 µM),1.02
12,COc1ccc(CCN(C)CCCC(C#N)(c2ccc(OC)c(OC)c2)C(C)C)cc1OC (centres undefined) [Verapamil hydrochloride] (20 µM),1.05
13,CC[C@]12CCCN3CCc4c(n(c5ccccc45)[C@@](O)(C(=O)OC)C1)[C@@H]32 [Vincamine] (20 µM),0.996
14,Cc1noc(NS(=O)(=O)c2ccc(N)cc2)c1C [Sulfisoxazole] (20 µM),1.03
15,O=C1CN(/N=C/c2ccc([N+](=O)[O-])o2)C(=O)N1 [Nitrofurantoin] (20 µM),0.729 (active)
16,C=C[C@H]1CN2CC[C@H]1C[C@@H]2[C@@H](O)c1ccnc2ccc(OC)cc12 [Quinidine hydrochloride monohydrate] (20 µM),0.986
17,O=C1C(CC[S+]([O-])c2ccccc2)C(=O)N(c2ccccc2)N1c1ccccc1 (centres undefined) [Sulfinpyrazone] (20 µM),0.978
18,CCCCCCCCNC(C)C(O)c1ccc(SC(C)C)cc1 (centres undefined) [Suloctidil] (20 µM),1.03
19,CC(=O)Nc1ccc(O)cc1 [Acetaminophen] (20 µM),1.01
20,CC(C)(c1cc(Br)c(O)c(Br)c1)c1cc(Br)c(O)c(Br)c1 (20 µM),0.967

row,SMILES,fold change of Putrescine concentration
1,CCn1cc(C(=O)O)c(=O)c2cc(F)c(N3CCN(C)CC3)cc21 [Pefloxacin] (20 µM),0.793
2,Nc1ncn(C2OC(CO)C(O)C2O)c(=O)n1 (centres undefined) [Azacytidine-5] (20 µM),0.794
3,COc1cc(Cc2cnc(N)nc2N)cc(OC)c1OC [Trimethoprim] (20 µM),0.829
4,Cc1ccc(NC(=O)c2ccc(CN3CCN(C)CC3)cc2)cc1Nc1nccc(-c2cccnc2)n1 [Imatinib] (20 µM),0.954
5,C[C@H]1[C@H](NC(=O)/C(=N\OC(C)(C)C(=O)O)c2csc(N)n2)C(=O)N1S(=O)(=O)O [Aztreonam] (20 µM),0.86
6,Nc1nc2c(ncn2COCCO)c(=O)[nH]1 [Acyclovir] (20 µM),1.03
7,CC(C)/N=c1\cc2n(-c3ccc(Cl)cc3)c3ccccc3nc-2cc1Nc1ccc(Cl)cc1 [Clofazimine] (20 µM),1.04
8,Cc1nnc(SCC2=C(C(=O)O)N3C(=O)[C@@H](NC(=O)Cn4cnnn4)[C@H]3SC2)s1 [Cefazolin sodium salt] (20 µM),0.16 (active)
9,C[C@H](CS)C(=O)N1CCC[C@H]1C(=O)O [Captopril] (20 µM),0.963
10,"CN1[C@@H]2CC[C@H]1CC(OC(=O)C(O)c1ccccc1)C2 (mixture of isomers) [(R,S) Homatropine hydrobromide] (20 µM)",0.995
11,Cc1cnc(NC(=O)C2=C(O)c3ccccc3S(=O)(=O)N2C)s1 [Meloxicam] (20 µM),1.04
12,"CC(C)Cc1ccc([C@H](C)C(=O)O)cc1 [(S,+) Ibuprofen] (20 µM)",0.854
13,COc1c(N2C[C@@H]3CCCN[C@@H]3C2)c(F)cc2c(=O)c(C(=O)O)cn(C3CC3)c12 [Moxifloxacin] (20 µM),0.828
14,CCN(CC)CCNC(=O)c1ccc(N)cc1 [Procainamide hydrochloride] (20 µM),0.969
15,Clc1ccccc1CN1CCc2sccc2C1 [Ticlopidine hydrochloride] (20 µM),1.01
16,CCC(C)C(C(=O)OCC[N+](C)(CC)CC)c1ccccc1 (centres undefined) [Valethamate bromide] (20 µM),1.05
17,O=C(O)[C@H]1/C(=C/CO)O[C@@H]2CC(=O)N21 [Clavulanate potassium salt] (20 µM),0.96
18,CC(C)(C)CC(C)(C)c1ccc(OCCOCC[N+](C)(C)Cc2ccccc2)cc1 [Benzethonium chloride] (20 µM),0.975
19,CO/N=C(\C(=O)N[C@@H]1C(=O)N2C(C(=O)O)=C(C[N+]3(C)CCCC3)CS[C@H]12)c1csc(N)n1 [Cefepime hydrochloride] (20 µM),0.285 (active)
